Assay results as given in PubChem BioAssay AID1159580 (chemical genetic matrix, 2015).
Values joined by “and” are separate entries in the source; they are usually repeats but may differ in a detail not shown here. Equal values may be shown once. Among all 5,500 compounds or so, about 2,000 (36%) were called active. Roughly 18% stayed inconclusive and do not appear here. Rule as the data show it: active = normalized growth mostly below about 0.91 (no sharp cut-off); inconclusive = no clear call, values can overlap the other calls; inactive = mostly above about 0.92. The list shows a part of the results.

Experiment: chemical genetic growth profiling, strain panel (AID 1159580);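 also: tested at 20 µM; growth read once vehicle control cultures reached saturation at 30 °C; 1 = growth at the plate median or of vehicle wells; lower values mean less growth of the strain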
Conditions: S. cerevisiae deletion strains, growth OD

Measured: normalized growth

N#Cc1c(Cl)c(Cl)c(Cl)c(C#N)c1Cl
inactive: locus YAL013W, strain DEP1, stronger effect = lower value 1 | locus YBR021W, strain FUR4, stronger effect = lower value 0.953 | locus YBR229C, strain ROT2, stronger effect = lower value 0.991 | locus YCL029C, strain bik1, stronger effect = lower value 0.976 | locus YDL035C, strain GPR1, stronger effect = lower value 1 | locus YDL074C, strain BRE1, stronger effect = lower value 1.01 | locus YDL101C, strain DUN1, stronger effect = lower value 1 | locus YDL134C, strain PPH21, stronger effect = lower value 0.992 | locus YDL185W, strain tfp1, stronger effect = lower value 0.951 | locus YDL192W, strain arf1, stronger effect = lower value 0.984 | locus YDR101C, strain arx1, stronger effect = lower value 0.986 | locus YDR150W, strain NUM1, stronger effect = lower value 1.01 | locus YDR162C, strain NBP2, stronger effect = lower value 1.01 | locus YDR318W, strain mcm21, stronger effect = lower value 0.975 | locus YDR388W, stronger effect = lower value 0.97 | locus YDR502C, strain sam2, stronger effect = lower value 0.996 | locus YEL061C, strain CIN8, stronger effect = lower value 1 | locus YER110C, stronger effect = lower value 0.976 | locus YER155C, strain BEM2, stronger effect = lower value 0.993 | locus YER167W, strain BCK2, stronger effect = lower value 0.993 | locus YGL078C, strain dbp3, stronger effect = lower value 0.983 | locus YGL086W, strain mad1, stronger effect = lower value 0.976 | locus YGL248W, strain PDE1, stronger effect = lower value 0.994 | locus YGR078C, strain PAC10, stronger effect = lower value 1.01 | locus YGR135W, strain pre9, stronger effect = lower value 0.998 | locus YGR229C, strain SMI1, stronger effect = lower value 1 | locus YGR252W, strain gcn5, stronger effect = lower value 0.932 | locus YHR079C, strain IRE1 (second series), stronger effect = lower value 0.98 | locus YHR094C, strain hxt1, stronger effect = lower value 0.979 | locus YHR129C, strain ARP1, stronger effect = lower value 1 | locus YHR200W, strain rpn10, stronger effect = lower value 0.973 | locus YIL066C, strain RNR3, stronger effect = lower value 0.989 | locus YIL073C, strain SPO22, stronger effect = lower value 0.969 | locus YIL125W, strain kgd1, stronger effect = lower value 0.98 | locus YIR030C, strain dcg1, stronger effect = lower value 0.976 | locus YJL134W, strain LCB3, stronger effect = lower value 0.998 | locus YJL168C, strain set2, stronger effect = lower value 0.985 | locus YJL187C, strain SWE1 (second series), stronger effect = lower value 0.994 | locus YJR043C, strain POL32, stronger effect = lower value 0.994
active: locus YAL021C, strain ccr4, stronger effect = lower value 0.0842 | locus YAL026C, strain drs2, stronger effect = lower value 0.0831 | locus YAL030W, strain snc1, stronger effect = lower value 0.0677 | locus YBL061C, strain skt5, stronger effect = lower value 0.0748 | locus YBR009C, strain hhf1, stronger effect = lower value 0.0742 | locus YBR023C, strain chs3, stronger effect = lower value 0.0756 | locus YBR171W, strain sec66, stronger effect = lower value 0.0931 | locus YBR231C, strain swc5, stronger effect = lower value 0.077 | locus YBR279W, strain paf1, stronger effect = lower value 0.0631 | locus YCL011C, strain gbp2, stronger effect = lower value 0.0716 | locus YCL016C, strain dcc1, stronger effect = lower value 0.0812 | locus YCL061C, strain MRC1, stronger effect = lower value 0.078 | locus YCL069W, strain vba3, stronger effect = lower value 0.0768 | locus YCR088W, strain abp1, stronger effect = lower value 0.0707 | locus YDL005C, strain med2, stronger effect = lower value 0.0898 | locus YDL040C, strain nat1, stronger effect = lower value 0.0666 | locus YDR001C, strain nth1, stronger effect = lower value 0.071 | locus YDR069C, strain doa4, stronger effect = lower value 0.0807 | locus YDR137W, strain rgp1, stronger effect = lower value 0.106 | locus YDR159W, strain sac3, stronger effect = lower value 0.113 | locus YDR195W, strain ref2 0.161 | locus YDR297W, strain sur2, stronger effect = lower value 0.0715 | locus YDR334W, strain swr1, stronger effect = lower value 0.0727 | locus YDR335W, strain msn5, stronger effect = lower value 0.0699 | locus YDR392W, strain spt3, stronger effect = lower value 0.0937 | locus YEL003W, strain gim4, stronger effect = lower value 0.0699 | locus YEL037C, strain rad23, stronger effect = lower value 0.0662 | locus YEL061C, strain CIN8 (second series), stronger effect = lower value 0.0687 | locus YER015W, strain faa2, stronger effect = lower value 0.078 | locus YER016W, strain bim1, stronger effect = lower value 0.0769 | locus YER111C, strain swi4, stronger effect = lower value 0.0874 | locus YER155C, strain BEM2 (second series), stronger effect = lower value 0.108 | locus YFR010W, strain ubp6, stronger effect = lower value 0.0828 | locus YGL167C, strain pmr1, stronger effect = lower value 0.0894 | locus YGL173C, strain kem1, stronger effect = lower value 0.084 | locus YGL227W, strain vid30, stronger effect = lower value 0.0779 | locus YGL240W, strain doc1, stronger effect = lower value 0.0947 | locus YGL253W, strain hxk2, stronger effect = lower value 0.0661 | locus YHR013C, strain ard1, stronger effect = lower value 0.114 | locus YHR027C, strain rpn1, stronger effect = lower value 0.0746 | locus YHR079C, strain IRE1, stronger effect = lower value 0.142 | locus YHR142W, strain chs7, stronger effect = lower value 0.0874 | locus YJL092W, strain hpr5, stronger effect = lower value 0.0707 | locus YJL095W, strain BCK1 (second series), stronger effect = lower value 0.0749 | locus YJL115W, strain asf1, stronger effect = lower value 0.0849 | locus YJL129C, strain trk1, stronger effect = lower value 0.106 | locus YJL154C, strain vps35, stronger effect = lower value 0.07 | locus YJL164C, strain tpk1, stronger effect = lower value 0.0766 | locus YJL166W, strain qcr8, stronger effect = lower value 0.0732 | locus YJR066W, strain TOR1, stronger effect = lower value -0.00264
1 (inactive) and 0.151 (active): locus YJL095W, strain BCK1, stronger effect = lower value
0.992 (inactive) and 0.126 (active): locus YHR030C, strain SLT2, stronger effect = lower value
